# How the values were obtained:
# Experiment in all cases: DAPPL (digital affinity profiling via proximity ligation, sequencing); 10 mM Tris-HCl pH 7.5, 50 mM NaCl, 1 mM DTT, 4% glycerol, room temperature, 30 min; GST-TFs on glutathione beads, 16-mer random dsDNA library, 0.1% formaldehyde crosslink after washing; high values mean tight binding
# Settings in all cases: protein: recombinant; tags: N-terminal GST; dsDNA, one strand shown
# FLI1 = molecular target: T1, FLI1 (Homo sapiens, UniProt Q01543 1-452)
# T1 sequence: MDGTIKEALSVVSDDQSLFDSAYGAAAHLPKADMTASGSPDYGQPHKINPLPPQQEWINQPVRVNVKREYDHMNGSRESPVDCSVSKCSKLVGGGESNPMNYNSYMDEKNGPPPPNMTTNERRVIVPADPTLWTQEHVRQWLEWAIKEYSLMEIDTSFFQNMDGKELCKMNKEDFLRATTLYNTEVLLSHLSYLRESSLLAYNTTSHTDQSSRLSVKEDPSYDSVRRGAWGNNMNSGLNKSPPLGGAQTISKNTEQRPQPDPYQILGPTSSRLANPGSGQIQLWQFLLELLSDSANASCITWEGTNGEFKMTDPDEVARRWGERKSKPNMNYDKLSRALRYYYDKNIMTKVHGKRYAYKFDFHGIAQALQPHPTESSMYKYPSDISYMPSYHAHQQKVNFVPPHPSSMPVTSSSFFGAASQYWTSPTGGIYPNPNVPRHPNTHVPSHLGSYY
# Summary of the method: (§1)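 The binding signal reported is, for every hexamer, its read frequency for a factor over its read frequency for the tag-only sample. Reads came from pools of yeast-expressed, GST-fused human transcription factors on glutathione beads, barcoded with DNA and mixed with that sample, which were incubated with 200 nmole of a random double-stranded 16-mer DNA library in Tris/NaCl/DTT/glycerol buffer at room temperature for 30 min. After washing, the pools were crosslinked with 0.1% formaldehyde, proximity-ligated with BsaI/T4 ligase for 1 h at 37 °C, PCR-amplified and sequenced on an Illumina NextSeq500.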
# ELK1 = molecular target: T2, ELK1 (Homo sapiens, UniProt P19419 1-428)
# T2 sequence: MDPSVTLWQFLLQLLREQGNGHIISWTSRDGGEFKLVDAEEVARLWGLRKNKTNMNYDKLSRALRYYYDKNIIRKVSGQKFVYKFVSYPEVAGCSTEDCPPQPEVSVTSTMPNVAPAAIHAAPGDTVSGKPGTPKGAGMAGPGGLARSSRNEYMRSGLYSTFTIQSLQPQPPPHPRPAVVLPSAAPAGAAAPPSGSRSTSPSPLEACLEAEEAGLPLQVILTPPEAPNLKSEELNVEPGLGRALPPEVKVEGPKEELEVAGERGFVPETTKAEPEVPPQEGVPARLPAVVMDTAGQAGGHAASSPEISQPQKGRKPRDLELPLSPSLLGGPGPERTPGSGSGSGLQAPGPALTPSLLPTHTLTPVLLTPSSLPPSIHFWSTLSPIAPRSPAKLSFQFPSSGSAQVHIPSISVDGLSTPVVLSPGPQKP
# Summary of the method: as §1
# GABPA = molecular target: T3, GABPA (Homo sapiens, UniProt Q06546 1-454)
# T3 sequence: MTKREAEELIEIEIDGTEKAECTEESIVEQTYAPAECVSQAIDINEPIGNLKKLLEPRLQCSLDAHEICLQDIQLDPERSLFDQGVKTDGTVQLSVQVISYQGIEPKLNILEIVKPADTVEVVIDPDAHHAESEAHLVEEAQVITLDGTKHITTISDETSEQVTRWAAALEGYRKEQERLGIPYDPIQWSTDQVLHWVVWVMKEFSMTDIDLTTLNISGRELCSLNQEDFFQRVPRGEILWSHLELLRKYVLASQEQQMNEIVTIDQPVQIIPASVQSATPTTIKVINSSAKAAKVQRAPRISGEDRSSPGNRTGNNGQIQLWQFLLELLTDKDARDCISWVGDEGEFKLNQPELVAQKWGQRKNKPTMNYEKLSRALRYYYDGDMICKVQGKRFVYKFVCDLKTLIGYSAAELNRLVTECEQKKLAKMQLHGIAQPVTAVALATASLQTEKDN
# Summary of the method: as §1
# ERG = molecular target: T4, ERG (Homo sapiens, UniProt P11308 1-479)
# T4 sequence: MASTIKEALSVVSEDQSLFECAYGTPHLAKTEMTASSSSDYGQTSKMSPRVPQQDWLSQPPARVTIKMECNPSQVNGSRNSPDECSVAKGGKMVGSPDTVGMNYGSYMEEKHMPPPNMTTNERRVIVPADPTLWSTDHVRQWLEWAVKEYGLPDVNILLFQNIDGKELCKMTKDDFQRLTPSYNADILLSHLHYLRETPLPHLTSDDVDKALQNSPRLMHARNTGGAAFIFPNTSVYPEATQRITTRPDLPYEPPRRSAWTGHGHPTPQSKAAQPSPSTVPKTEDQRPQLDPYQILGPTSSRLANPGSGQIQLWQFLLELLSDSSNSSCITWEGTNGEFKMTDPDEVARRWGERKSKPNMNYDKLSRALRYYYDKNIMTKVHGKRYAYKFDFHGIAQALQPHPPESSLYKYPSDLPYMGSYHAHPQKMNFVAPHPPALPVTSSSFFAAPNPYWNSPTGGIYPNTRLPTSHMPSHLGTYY
# Summary of the method: as §1
# ELF1 = ELF1 (Homo sapiens, UniProt P32519 1-619)
# Sequence of ELF1 (P32519 whole entry): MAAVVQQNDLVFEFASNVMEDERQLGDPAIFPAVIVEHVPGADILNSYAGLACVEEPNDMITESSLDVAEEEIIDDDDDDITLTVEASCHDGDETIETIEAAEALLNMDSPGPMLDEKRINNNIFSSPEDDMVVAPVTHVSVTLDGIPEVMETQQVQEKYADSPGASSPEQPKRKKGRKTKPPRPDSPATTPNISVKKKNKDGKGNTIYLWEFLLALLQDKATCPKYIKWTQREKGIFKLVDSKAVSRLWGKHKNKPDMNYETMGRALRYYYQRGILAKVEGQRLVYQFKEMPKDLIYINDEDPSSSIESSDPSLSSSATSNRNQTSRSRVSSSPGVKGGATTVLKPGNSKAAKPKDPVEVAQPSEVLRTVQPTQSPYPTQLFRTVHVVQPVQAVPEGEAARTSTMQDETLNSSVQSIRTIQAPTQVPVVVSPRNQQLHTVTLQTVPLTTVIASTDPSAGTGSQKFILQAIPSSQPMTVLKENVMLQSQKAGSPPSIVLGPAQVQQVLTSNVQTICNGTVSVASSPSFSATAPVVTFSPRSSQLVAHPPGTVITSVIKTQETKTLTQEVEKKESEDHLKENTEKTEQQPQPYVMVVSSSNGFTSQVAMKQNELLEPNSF
# Summary of the method: as §1
# EHF = molecular target: T5, EHF (Homo sapiens, UniProt Q9NZC4 1-300)
# T5 sequence: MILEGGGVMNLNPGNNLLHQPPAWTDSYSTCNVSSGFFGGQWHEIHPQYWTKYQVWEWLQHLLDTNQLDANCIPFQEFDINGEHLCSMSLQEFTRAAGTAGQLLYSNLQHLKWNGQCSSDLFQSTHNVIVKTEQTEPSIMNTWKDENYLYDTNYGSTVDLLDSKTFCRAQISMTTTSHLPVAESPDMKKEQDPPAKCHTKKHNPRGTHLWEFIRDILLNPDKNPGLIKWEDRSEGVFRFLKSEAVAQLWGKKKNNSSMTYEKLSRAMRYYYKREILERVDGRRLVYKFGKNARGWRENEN
# Summary of the method: as §1
# SPI1 = SPI1 (Homo sapiens, UniProt P17947 1-270)
# Summary of the method: as §1
# SPIB = SPIB (Homo sapiens, UniProt Q01892 1-262)
# Sequence of SPIB (Q01892 whole entry): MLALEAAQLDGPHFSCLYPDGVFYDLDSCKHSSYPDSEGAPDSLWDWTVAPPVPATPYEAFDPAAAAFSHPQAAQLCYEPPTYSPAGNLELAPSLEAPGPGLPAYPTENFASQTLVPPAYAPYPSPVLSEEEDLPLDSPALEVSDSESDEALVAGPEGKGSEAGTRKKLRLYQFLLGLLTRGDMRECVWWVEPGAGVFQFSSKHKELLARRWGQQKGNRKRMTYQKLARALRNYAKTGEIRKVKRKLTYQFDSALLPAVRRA
# Summary of the method: as §1
# ELK3 = molecular target: T6, ELK3 (Homo sapiens, UniProt P41970 1-407)
# T6 sequence: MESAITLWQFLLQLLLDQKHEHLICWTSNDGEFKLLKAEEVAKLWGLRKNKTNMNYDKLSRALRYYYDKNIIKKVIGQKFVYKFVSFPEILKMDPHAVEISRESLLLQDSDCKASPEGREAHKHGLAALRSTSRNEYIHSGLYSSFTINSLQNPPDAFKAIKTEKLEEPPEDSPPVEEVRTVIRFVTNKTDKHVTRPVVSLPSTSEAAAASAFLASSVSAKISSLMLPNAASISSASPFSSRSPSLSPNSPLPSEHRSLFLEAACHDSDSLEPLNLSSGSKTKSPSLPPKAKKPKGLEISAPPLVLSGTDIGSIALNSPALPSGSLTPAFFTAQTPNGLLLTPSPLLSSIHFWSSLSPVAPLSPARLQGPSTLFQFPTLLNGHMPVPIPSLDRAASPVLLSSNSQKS
# Summary of the method: as §1
sequence,measurement,setting,value
AACCTC,binding signal,FLI1,"1.22 fold enrichment (6-mer frequency, TF over GST control)"
same,binding signal,ELK1,"1.27 fold enrichment (6-mer frequency, TF over GST control)"
same,binding signal,GABPA,"1.28 fold enrichment (6-mer frequency, TF over GST control)"
same,binding signal,ERG,"1.23 fold enrichment (6-mer frequency, TF over GST control)"
same,binding signal,ELF1,"1.29 fold enrichment (6-mer frequency, TF over GST control)"
same,binding signal,EHF,"1.2 fold enrichment (6-mer frequency, TF over GST control)"
same,binding signal,SPI1,"1.2 fold enrichment (6-mer frequency, TF over GST control)"
same,binding signal,SPIB,"1.19 fold enrichment (6-mer frequency, TF over GST control)"
same,binding signal,ELK3,"1.23 fold enrichment (6-mer frequency, TF over GST control)"
CCATTT,binding signal,FLI1,"1.25 fold enrichment (6-mer frequency, TF over GST control)"
same,binding signal,ELK1,"1.29 fold enrichment (6-mer frequency, TF over GST control)"
same,binding signal,GABPA,"1.42 fold enrichment (6-mer frequency, TF over GST control)"
same,binding signal,ERG,"1.4 fold enrichment (6-mer frequency, TF over GST control)"
same,binding signal,ELF1,"1.27 fold enrichment (6-mer frequency, TF over GST control)"
same,binding signal,EHF,"1.31 fold enrichment (6-mer frequency, TF over GST control)"
same,binding signal,SPI1,"1.45 fold enrichment (6-mer frequency, TF over GST control)"
same,binding signal,SPIB,"1.37 fold enrichment (6-mer frequency, TF over GST control)"
same,binding signal,ELK3,"1.33 fold enrichment (6-mer frequency, TF over GST control)"
TGTTCC,binding signal,FLI1,"1.69 fold enrichment (6-mer frequency, TF over GST control)"
same,binding signal,ELK1,"1.61 fold enrichment (6-mer frequency, TF over GST control)"
same,binding signal,GABPA,"1.74 fold enrichment (6-mer frequency, TF over GST control)"
same,binding signal,ERG,"1.68 fold enrichment (6-mer frequency, TF over GST control)"
same,binding signal,ELF1,"1.66 fold enrichment (6-mer frequency, TF over GST control)"
same,binding signal,EHF,"1.83 fold enrichment (6-mer frequency, TF over GST control)"
same,binding signal,SPI1,"1.81 fold enrichment (6-mer frequency, TF over GST control)"
same,binding signal,SPIB,"1.8 fold enrichment (6-mer frequency, TF over GST control)"
same,binding signal,ELK3,"1.5 fold enrichment (6-mer frequency, TF over GST control)"
TCCCAT,binding signal,FLI1,"1.36 fold enrichment (6-mer frequency, TF over GST control)"
same,binding signal,ELK1,"1.37 fold enrichment (6-mer frequency, TF over GST control)"
same,binding signal,GABPA,"1.51 fold enrichment (6-mer frequency, TF over GST control)"
same,binding signal,ERG,"1.45 fold enrichment (6-mer frequency, TF over GST control)"
same,binding signal,ELF1,"1.44 fold enrichment (6-mer frequency, TF over GST control)"
same,binding signal,EHF,"1.43 fold enrichment (6-mer frequency, TF over GST control)"
same,binding signal,SPI1,"1.28 fold enrichment (6-mer frequency, TF over GST control)"
same,binding signal,SPIB,"1.48 fold enrichment (6-mer frequency, TF over GST control)"
same,binding signal,ELK3,"1.47 fold enrichment (6-mer frequency, TF over GST control)"
GTCTCC,binding signal,FLI1,"1.45 fold enrichment (6-mer frequency, TF over GST control)"
same,binding signal,ELK1,"1.5 fold enrichment (6-mer frequency, TF over GST control)"
same,binding signal,GABPA,"1.52 fold enrichment (6-mer frequency, TF over GST control)"
same,binding signal,ERG,"1.26 fold enrichment (6-mer frequency, TF over GST control)"
same,binding signal,ELF1,"1.39 fold enrichment (6-mer frequency, TF over GST control)"
same,binding signal,EHF,"1.4 fold enrichment (6-mer frequency, TF over GST control)"
same,binding signal,SPI1,"1.52 fold enrichment (6-mer frequency, TF over GST control)"
same,binding signal,SPIB,"1.43 fold enrichment (6-mer frequency, TF over GST control)"
same,binding signal,ELK3,"1.56 fold enrichment (6-mer frequency, TF over GST control)"
TCTCCC,binding signal,FLI1,"1.66 fold enrichment (6-mer frequency, TF over GST control)"
same,binding signal,ELK1,"1.68 fold enrichment (6-mer frequency, TF over GST control)"
same,binding signal,GABPA,"1.74 fold enrichment (6-mer frequency, TF over GST control)"
same,binding signal,ERG,"1.54 fold enrichment (6-mer frequency, TF over GST control)"
same,binding signal,ELF1,"1.63 fold enrichment (6-mer frequency, TF over GST control)"
same,binding signal,EHF,"1.73 fold enrichment (6-mer frequency, TF over GST control)"
same,binding signal,SPI1,"1.47 fold enrichment (6-mer frequency, TF over GST control)"
same,binding signal,SPIB,"1.71 fold enrichment (6-mer frequency, TF over GST control)"
same,binding signal,ELK3,"1.75 fold enrichment (6-mer frequency, TF over GST control)"
ATTACC,binding signal,FLI1,"1.22 fold enrichment (6-mer frequency, TF over GST control)"
same,binding signal,ELK1,"1.13 fold enrichment (6-mer frequency, TF over GST control)"
same,binding signal,GABPA,"1.16 fold enrichment (6-mer frequency, TF over GST control)"
same,binding signal,ERG,"1.26 fold enrichment (6-mer frequency, TF over GST control)"
same,binding signal,ELF1,"1.23 fold enrichment (6-mer frequency, TF over GST control)"
same,binding signal,EHF,"1.4 fold enrichment (6-mer frequency, TF over GST control)"
same,binding signal,SPI1,"1.16 fold enrichment (6-mer frequency, TF over GST control)"
same,binding signal,SPIB,"1.36 fold enrichment (6-mer frequency, TF over GST control)"
same,binding signal,ELK3,"1.26 fold enrichment (6-mer frequency, TF over GST control)"
CCTTTA,binding signal,FLI1,"1.36 fold enrichment (6-mer frequency, TF over GST control)"
same,binding signal,ELK1,"1.4 fold enrichment (6-mer frequency, TF over GST control)"
same,binding signal,GABPA,"1.37 fold enrichment (6-mer frequency, TF over GST control)"
same,binding signal,ERG,"1.21 fold enrichment (6-mer frequency, TF over GST control)"
same,binding signal,ELF1,"1.36 fold enrichment (6-mer frequency, TF over GST control)"
same,binding signal,EHF,"1.29 fold enrichment (6-mer frequency, TF over GST control)"
same,binding signal,SPI1,"1.45 fold enrichment (6-mer frequency, TF over GST control)"
same,binding signal,SPIB,"1.3 fold enrichment (6-mer frequency, TF over GST control)"
same,binding signal,ELK3,"1.21 fold enrichment (6-mer frequency, TF over GST control)"

# From publication PMC7862700, “An all-to-all approach to the identification of sequence-specific readers for epigenetic DNA modifications on cytosine”
